Shown are actives, neighbours in structure and some others; about 19% of the full set was active somewhere.
TDP1 cell CPT: growth inhibition of DT40 Tdp1-/-;hTDP1 cells with camptothecin (screen for TDP1 inhibitors); chicken DT40 Tdp1-/-;hTDP1 cells + 20 nM CPT, ATP luminescence, 48 h; Potency, µM (titrated, usually from 46.2 µM), actives largely listed as inhibitors; actives 12% (n = 420,000); AID 686979; also: nearly all actives have a fitted effect of over 55% in size
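Cell growth measured by CellTiter-Glo luminescence after a minimum 48 h, 37 C compound exposure with 20 nM CPT in Tdp1-knockout DT40 cells stably expressing hTDP1, seeded 400/well; qHTS titration format.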
IL-1B inflam inh: blocks inflammasome-driven IL-1 beta release | THP-1 LPS/ATP IL-1B secretion, AlphaLISA, 16 h; hits give low values | activity change, % at 57.5 µM | actives 4.7% (n = 360,000) | AID 743279; in the data active = activity change below about -50%; inconclusive = mostly about -30% to -49%
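THP-1 cells pretreated 1 hr with compounds (up to 57.5 uM final), then stimulated with LPS (250 ng/mL final) plus ATP (1.25 mM final); secreted IL-1B measured by AlphaLISA after 16 hr, decreased signal indicating inhibition.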
TDP1 cell noCPT: qHTS for Inhibitors of human tyrosyl-DNA phosphodiesterase 1 (TDP1): qHTS in cells in absence of CPT; actives 15% (n = 420,000); DT40 Tdp1-/- hTDP1 cells, no CPT, ATP luminescence, 48 h; Potency, µM (doses to about 46.2 µM), most hits filed as inhibitors; also: nearly all actives have a fitted effect of over 55% in size
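Stably hTDP1-transfected Tdp1-null chicken DT40 cells were treated with library compounds minus camptothecin and grown for at least 48 hr at 37 °C, after which cellular ATP was quantified by luminescence.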
Chronic BCR inh: inhibitors of chronic active B-cell receptor signaling. Potency, µM (titrated, usually from 46.1 µM), usual class: inhibitors. ABC-DLBCL IkBa-CBG/CBR reporter, luminescence ratio, 4 h. actives 0.05% (n = 340,000). AID 493014; active = well fitted inhibition curve with a large enough effect in the signal ratio, with a control signal flat, not every such curve was filed as active; inconclusive = small, poorly fitted or top-dose-only effect, or effect the other way, or a change in a side signal; the % refers to the signal ratio
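Compounds up to 46 uM were incubated four hours with TMD8 cells whose green CBG68 luciferase is fused to IkappaBalpha; red CBR luminescence normalised the signal, and concentration-effect curves were fitted to fusion, red and ratio data.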
MCF10A rereplic: DNA re-replication induction in MCF 10a cells; MCF 10A DNA re-replication, Hoechst nuclear intensity, 48 h; Potency, µM (top dose mostly 46.1 µM), hits mostly activators; actives 2.9% (n = 350,000); AID 624296; also: nearly all actives have a fitted effect of over 50% in size
SW480 rereplic: DNA re-replication induction in SW480 cells; SW480 DNA re-replication, Hoechst DNA content imaging, 48 h; Potency, µM (highest dose often 46.1 µM), most hits filed as activators; actives 1.8% (n = 340,000); AID 624297; also: nearly all actives have a fitted effect of over 55% in size
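Quantitative HTS format with DMSO vehicle controls; 48 hr drug incubation at 37 C, then 40 min Hoechst staining and scanning imager measurement at 405 nm excitation.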
A number is an active result; [ ] = another dose, or the depositor's remark. Unless noted, calls follow the shape of the dose curve; as a rule, active = well fitted curve in the direction sought with a large enough effect; inconclusive = small, poorly fitted or top-dose-only effect, or another doubt; inactive = no such curve, though single readings can be large; an effect the other way counts as inactive or inconclusive.

Results for Cc1ccc(NC(=O)Cn2c(=O)n(CCCCC(=O)NCCc3ccccc3)c(=O)c3ccccc32)cc1 ?
TDP1 cell CPT: inactive; TDP1 cell noCPT: inactive

What do the screens show for `CS(=O)(=O)c1ccc(Cl)c(NC(=O)CCl)c1`?
TDP1 cell CPT: 5.8µM; IL-1B inflam inh: -100; TDP1 cell noCPT: 10µM; Chronic BCR inh: inconclusive; MCF10A rereplic: inconclusive; SW480 rereplic: inconclusive

Results for Clc1cccc(COn2c(-c3ccc(Cl)cc3Cl)nc3ncccc32)c1 ?
TDP1 cell CPT: inconclusive; IL-1B inflam inh: inactive; TDP1 cell noCPT: 21µM; Chronic BCR inh: inactive; MCF10A rereplic: inactive; SW480 rereplic: inactive

What do the screens show for `Cc1c(CNC(C)CCc2ccccc2)c(C(=O)O)c(C)n1Cc1ccc(F)cc1` (centres undefined)?
TDP1 cell CPT: inactive; TDP1 cell noCPT: inactive

Results for Cc1ccc(NC(=O)Cn2c(=O)oc3ccccc32)c(C)c1 ?
TDP1 cell CPT: inactive; IL-1B inflam inh: inactive; TDP1 cell noCPT: 13µM; Chronic BCR inh: inactive; MCF10A rereplic: inactive; SW480 rereplic: inactive

Results for O=C(Nc1ccccn1)C1CCCN1S(=O)(=O)c1ccc(Cl)cc1 (centres undefined) ?
TDP1 cell CPT: inactive; IL-1B inflam inh: inactive; TDP1 cell noCPT: inactive; Chronic BCR inh: inactive; MCF10A rereplic: inconclusive; SW480 rereplic: inconclusive

Results for CCCNC(=O)CSc1c(CCC)cnc2c1c(=O)n(C)c(=O)n2C ?
TDP1 cell CPT: inactive; TDP1 cell noCPT: inactive; Chronic BCR inh: inactive

Results for Cc1cc(C)cc(NC(=O)NCc2c(-c3ccccc3)noc2C)c1 ?
TDP1 cell CPT: inactive; IL-1B inflam inh: inactive; TDP1 cell noCPT: inactive; Chronic BCR inh: inactive; MCF10A rereplic: inactive; SW480 rereplic: inactive

What do the screens show for `CCC(Sc1ccc(Cl)cc1)C(=O)Nc1nnc(-c2cccc([N+](=O)[O-])c2)s1` (centres undefined)?
TDP1 cell CPT: inconclusive; IL-1B inflam inh: inactive; TDP1 cell noCPT: 13µM; Chronic BCR inh: inconclusive; MCF10A rereplic: inactive; SW480 rereplic: inactive

Results for O=C(N/N=C/c1cccnc1)c1cc(-c2ccc(Cl)cc2)nc2ccccc12 ?
TDP1 cell CPT: inconclusive; IL-1B inflam inh: inactive; TDP1 cell noCPT: 8.2µM; MCF10A rereplic: inconclusive; SW480 rereplic: inactive

What do the screens show for `O=C(Oc1ccccc1)N1CCC2(CC1)CCN(c1ccncc1)CC2`?
TDP1 cell CPT: 15µM; TDP1 cell noCPT: 15µM

What do the screens show for `CCOC(=O)C1(CCCc2ccccc2)CCN(C(=O)c2ocnc2C)CC1`?
TDP1 cell CPT: inactive; IL-1B inflam inh: inactive; TDP1 cell noCPT: inconclusive; Chronic BCR inh: inactive; MCF10A rereplic: inactive; SW480 rereplic: inactive

Results for Cc1ccccc1NCC(=O)N/N=C/c1c(C)c(C(=O)c2ccc(Cl)cc2)n2ccccc12 ?
TDP1 cell CPT: 16µM; IL-1B inflam inh: inactive; TDP1 cell noCPT: 16µM; Chronic BCR inh: inconclusive; MCF10A rereplic: inconclusive

What do the screens show for `COc1cccc(CN2CCC3(CCC(CNC(=O)c4cc(C)nn4C)O3)CC2)c1OC` (centres undefined)?
TDP1 cell CPT: inactive[9.04 µM]; TDP1 cell noCPT: inactive

Results for CCN1CCc2c(C#N)c(NCc3ccccc3)nc(N(CC)CC)c2C1 ?
TDP1 cell CPT: inconclusive; IL-1B inflam inh: inactive; TDP1 cell noCPT: 18.4µM; Chronic BCR inh: inactive; MCF10A rereplic: inactive; SW480 rereplic: inactive

Results for OC1(C#CCN2CCCC2)CCCCC1 ?
TDP1 cell CPT: inactive; IL-1B inflam inh: inactive; TDP1 cell noCPT: inactive; Chronic BCR inh: inactive; MCF10A rereplic: inactive; SW480 rereplic: inactive

What do the screens show for `CCC(CC)C(=O)N1N=C(c2ccc(NS(C)(=O)=O)cc2)CC1c1ccc(C)cc1` (centres undefined)?
TDP1 cell CPT: inconclusive; IL-1B inflam inh: inactive; TDP1 cell noCPT: inconclusive; Chronic BCR inh: inactive; MCF10A rereplic: inactive; SW480 rereplic: inactive

What do the screens show for `CCn1c(SCC(=O)c2c[nH]c3ccccc23)nnc1-c1cccs1`?
TDP1 cell CPT: inconclusive; IL-1B inflam inh: inactive; TDP1 cell noCPT: 5.8µM; Chronic BCR inh: inactive; MCF10A rereplic: inconclusive; SW480 rereplic: 15µM

What do the screens show for `COc1cc2[nH]c(=S)nc(NC3CCCCCC3)c2cc1OC`?
TDP1 cell CPT: inconclusive; IL-1B inflam inh: -139.3; TDP1 cell noCPT: inconclusive; Chronic BCR inh: inactive; MCF10A rereplic: inactive; SW480 rereplic: inactive

Results for CCc1ccccc1NS(=O)(=O)c1ccc(OC)c2ncccc12 ?
TDP1 cell CPT: 18µM; IL-1B inflam inh: inactive; TDP1 cell noCPT: 10µM; Chronic BCR inh: inconclusive; MCF10A rereplic: inactive; SW480 rereplic: inactive

Results for O=C(NC(CSC(=O)c1ccccc1)C(=O)O)OCc1ccccc1 (centres undefined) ?
TDP1 cell CPT: inactive; IL-1B inflam inh: inactive; TDP1 cell noCPT: inactive; MCF10A rereplic: inactive; SW480 rereplic: inactive

How did COc1ccc(C#Cc2cnc3c(c2)C(=O)N([C@@H](C)CO)C[C@@H](C)[C@@H](CN(C)CC2CCOCC2)O3)cc1 do in these assays?
TDP1 cell CPT: 18µM; IL-1B inflam inh: inactive; TDP1 cell noCPT: 21µM

How did COc1ccccc1/C=C/C=N/NC(=O)c1cc(-c2ccco2)[nH]n1 do in these assays?
TDP1 cell CPT: inconclusive; IL-1B inflam inh: inactive; TDP1 cell noCPT: 18.4µM; Chronic BCR inh: inconclusive; MCF10A rereplic: inconclusive; SW480 rereplic: inactive

How did O=C(O)c1ccc(-n2ncc3c2/C(=C/c2cccc([N+](=O)[O-])c2)CC3)cc1 do in these assays?
TDP1 cell CPT: 16.4µM; IL-1B inflam inh: inactive; TDP1 cell noCPT: inconclusive; Chronic BCR inh: inconclusive; MCF10A rereplic: inactive; SW480 rereplic: inactive

Results for COc1ccc(CN2C(=O)CSCC2(C)C(=O)Nc2c(C)cccc2C)cc1OC (centres undefined) ?
TDP1 cell CPT: inactive; IL-1B inflam inh: inactive; TDP1 cell noCPT: inactive

What do the screens show for `CCN(CC)c1ccc(/C=C/c2ccncc2)cc1`?
TDP1 cell CPT: 0.178µM; TDP1 cell noCPT: 0.316µM

Results for COc1ccc(C(=O)N2CCC(C)(C(=O)NS(=O)(=O)C3CC3)C2)c(OC)c1 (centres undefined) ?
TDP1 cell CPT: inactive; IL-1B inflam inh: inactive; TDP1 cell noCPT: inactive

How did CCOC(=O)C1CCN(C(=O)c2ccc(C)c(NC(=O)c3nsc4ccccc34)c2)CC1 do in these assays?
TDP1 cell CPT: inconclusive; TDP1 cell noCPT: 23µM

What do the screens show for `COc1ccccc1Nc1nc(-c2ccccc2)nc2ccccc12`?
TDP1 cell CPT: inconclusive; IL-1B inflam inh: inactive; TDP1 cell noCPT: inconclusive; Chronic BCR inh: inactive; MCF10A rereplic: inactive; SW480 rereplic: 0.581µM

What do the screens show for `CC(=O)Nc1cc(=O)c2cccnc2[nH]1`?
TDP1 cell CPT: inactive; IL-1B inflam inh: inactive; TDP1 cell noCPT: inactive; MCF10A rereplic: inactive; SW480 rereplic: inactive

How did O=C(Cc1ccc(S(=O)(=O)N2CCOCC2)s1)OCc1ccc(Cl)cc1 do in these assays?
TDP1 cell CPT: inactive; IL-1B inflam inh: inactive; TDP1 cell noCPT: inactive; Chronic BCR inh: inactive; MCF10A rereplic: inconclusive; SW480 rereplic: inactive

Assay outcomes as filed in PubChem BioAssay.
